The record followed here is PubChem BioAssay.

Calls of active or inactive are those of the source. No rule for the calls is given here.

The test in a line: hESC survival regulators, cell-based (AID 493140).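 Also: cells exposed to compounds for four days before counting.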 The conditions noted are these: human embryonic stem cell survival screen; hits give high values.
With `CCc1c(C)[nH]c2c1C(=O)C(CN1CCOCC1)CC2` (centres undefined), the survival was 6.5 (inactive). In the case of `CCC1=C(C)CN(C(=O)NCCc2ccc(S(=O)(=O)NC(=O)NC3CCC(C)CC3)cc2)C1=O` (centres undefined), the survival was 5.08 (inactive). Next, `O=C(O)/C=C/c1ccc(Cn2ccnc2)cc1`: 12.1 (inactive); `CN1[C@@H]2CC[C@H]1CC(OC(=O)C(O)c1ccccc1)C2` (some centres undefined): 24.7 (inactive). Regarding `Cc1cccc(C)c1NC(=O)C(C)N` (centres undefined), the survival was 11.7 (inactive).

With `C#C[C@]1(O)CC[C@H]2[C@@H]3CCc4cc(OC)ccc4[C@H]3CC[C@@]21C`, the survival was 3.33 (inactive). With `O=C(CCCN1CCN(c2ccccn2)CC1)c1ccc(F)cc1`, the survival was 14.6 (inactive).

`CCC(=O)O[C@]1(C(=O)SCF)[C@H](C)C[C@H]2[C@@H]3C[C@H](F)C4=CC(=O)C=C[C@]4(C)[C@@]3(F)[C@@H](O)C[C@@]21C`: the survival is 6.58 (inactive). Under `CC(C)N=C(N)/N=C(\N)Nc1ccc(Cl)cc1` stands 3 (inactive). Next, `CN1CCC(=C2c3ccccc3CCc3sccc32)CC1`: 5.08 (inactive); `CC(C)NCC(O)COc1ccc(COCCOC(C)C)cc1` (centres undefined): 6.5 (inactive).

On to `COc1ncnc(NS(=O)(=O)c2ccc(N)cc2)c1OC`, for which the survival was 14.8 (inactive).

For `Cc1c(Nc2ncccc2C(=O)O)cccc1C(F)(F)F`, the survival is 3.67 (inactive). For the compound `CCCCN(CCCC)CCC(O)c1cc2c(Cl)cc(Cl)cc2c2cc(C(F)(F)F)ccc12` (centres undefined), the survival is 1.5 (inactive). Next, `CC1(C)O[C@@H]2C[C@H]3[C@@H]4C[C@H](F)C5=CC(=O)CC[C@]5(C)[C@H]4[C@@H](O)C[C@]3(C)[C@]2(C(=O)CO)O1`: 4.42 (inactive); `O=C(O)[C@@H]1[C@H]2C[C@H]3c4[nH]c5ccccc5c4CCN3C[C@@H]2CC[C@@H]1O`: 2.42 (inactive).

Regarding `O=C1C(=O)c2ccccc2C(O)=C1C1CCC(c2ccc(Cl)cc2)CC1` (centres undefined), the survival is 8.83 (inactive). Next, `C[C@]12CC[C@@H]3c4ccc(O)cc4CC[C@H]3[C@@H]1C[C@@H](O)[C@@H]2O`: 7.75 (inactive); `Cc1c(N(C)C)c(=O)n(-c2ccccc2)n1C`: 13.6 (inactive). In the case of `CC(C)(C(=O)c1cccnc1)c1cccnc1`, the survival is 5 (inactive). Under `CCOc1cc(CC(=O)N[C@@H](CC(C)C)c2ccccc2N2CCCCC2)ccc1C(=O)O` stands 7.75 (inactive); under `COc1ccc(CC2c3cc(OC)c(OC)cc3CC[N+]2(C)CCC(=O)OCCCCCOC(=O)CC[N+]2(C)CCc3cc(OC)c(OC)cc3C2Cc2ccc(OC)c(OC)c2)cc1OC` (centres undefined), 12.4 (inactive); under `N#Cc1ccc(C(c2ccc(C#N)cc2)n2cncn2)cc1`, 1.25 (inactive). Under `Cc1nccn1CC1CCc2c(c3ccccc3n2C)C1=O` (centres undefined) stands 36.2 (inactive). Next, `Nc1ccc(O)c(C(=O)O)c1`: 4.33 (inactive); `CCCOc1ccc(C(=O)OCCN(CC)CC)cc1N`: 5.92 (inactive); `O=C(O)CCCC[C@@H]1SC[C@@H]2NC(=O)N[C@@H]21`: 18.6 (inactive).

In the case of `Oc1ccc(OCc2ccccc2)cc1`, the survival was 3.58 (inactive). Under `COc1cc(N)c(Cl)cc1C(=O)NC1CCN(Cc2ccccc2)CC1` stands 5.67 (inactive); under `COC(=O)C1=C(C)NC(C)=C(C(=O)OC(C)C)C1c1cccc2nonc12` (centres undefined), 16.1 (inactive). Next, `CCCc1c(OCCCCc2nn[nH]n2)ccc(C(C)=O)c1O`: 110 (inactive); `O=C(CCCCC(=O)Nc1c(I)cc(I)c(C(=O)O)c1I)Nc1c(I)cc(I)c(C(=O)O)c1I`: 5.33 (inactive); `Cc1ncc([N+](=O)[O-])n1CC(O)CCl` (centres undefined): 23.5 (inactive). Under `Cc1c(Cl)cccc1Nc1ccccc1C(=O)O` stands 17.2 (inactive). For `CNNCc1ccc(C(=O)NC(C)C)cc1`, the survival was 6.5 (inactive).

`CCOC(=O)NNc1nncc2ccccc12`: the survival is 22 (inactive). Next, `C[C@H](N)[C@H](O)c1cccc(O)c1`: 28.4 (inactive); `CC(C)(C)NC(=O)[C@H]1CC[C@H]2[C@@H]3CC[C@H]4NC(=O)C=C[C@]4(C)[C@H]3CC[C@]12C`: 7 (inactive); `COc1cccc2c1C(=O)c1c(O)c3c(c(O)c1C2=O)C[C@@](O)(C(=O)CO)C[C@@H]3O[C@H]1C[C@H](N)[C@H](O)[C@H](C)O1`: 0.167 (inactive).
